We go through 18 molecules from PubChem BioAssay (Tox21).

Experiment [1] in a line: qHTS assay for small molecules that induce genotoxicity in human embryonic kidney cells expressing luciferase-tagged ATAD5 (AID 651632). Also: nearly all actives have a fitted effect of over 15% in size. Also: potency is read from the fitted curve at half-maximal effect. Put shortly: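 Reporter cells (HEK293T) express luciferase-tagged ATAD5, a protein that accumulates after DNA damage. Treat 16 hr at 37C/5% CO2, add Amplite, wait 30 min at RT, and read luminescence.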
For orientation: Quantitative high-throughput screening tests each substance at several concentrations.

A short description of experiment [2]: qHTS assay for small molecule agonists of the p53 signaling pathway - cell viability (AID 651633; calls by dose curve; also: nearly all actives have a fitted effect of over 30% in size; also: potency is read from the fitted curve at half-maximal effect). The essentials:
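p53RE-bla cells, seeded at 4,000 per well and rested 5 h at 37 C/5% CO2, received compounds in DMSO for 16 h at 37 C. CellTiter-Glo was then added, and luminescence was read after 30 min at room temperature to gauge cytotoxicity.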

Experiment [3] in a line: qHTS assay for small molecules that induce genotoxicity in human embryonic kidney cells expressing luciferase-tagged ATAD5 - cell viability (AID 651634; calls by dose curve; also: nearly all actives have a fitted effect of over 25% in size; also: potency is read from the fitted curve at half-maximal effect). The essentials:
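Seeding of 2,000 HEK293T ATAD5-luciferase cells per well preceded pin-tool compound transfer. Plates sat 15.5 hr at 37C under 5% CO2, then fluorescence was read after 30 min with CellTiter-Fluor.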

The nature of experiment [4]: qHTS assay for small molecule disruptors of the mitochondrial membrane potential - cell viability (AID 720634; calls by dose curve; also: nearly all actives have a fitted effect of over 20% in size; also: potency is read from the fitted curve at half-maximal effect). The essentials: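 Measuring cytotoxicity alongside mitochondrial potential, the screen quantified ATP by luminescence in HepG2 cells after 1 hr compound incubation and a 30 min room-temperature CellTiter-Glo step.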
Experiment [5] is described as follows: qHTS assay for small molecule disruptors of the mitochondrial membrane potential (AID 720635). Also: potency is read from the fitted curve at half-maximal effect. The essentials: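 HepG2 cells (2,000/well) attached overnight at 37C, then took compound for 1 hr at 37C, 5% CO2. Mito-MPS dye was added for 30 min; fluorescence was read at 490/535 nm (monomers) and 540/590 nm (aggregates).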
Experiment [6] in a line: qHTS assay to test for compound auto fluorescence at 590 nm (red) in HepG2 cells (AID 720674). Put shortly:
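Compound auto-fluorescence is scored relative to Rose Bengal sodium, measured at 540/590 nm in live HepG2 cultures after 1 hr compound contact (37 C, 5% CO2).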

A short description of experiment [7]: qHTS assay to test for compound auto fluorescence at 535 nm (green) in HepG2 cells (AID 720675).
The nature of experiment [8]: qHTS assay to test for compound auto fluorescence at 590 nm (red) in HEK293 cells (AID 720679). Put shortly:
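HEK293 cells (2,000/well, 10% dialyzed FBS) attached 4-5 hr, then dosed with compound or DMSO and incubated overnight at 37C, 5% CO2. Red fluorescence read at 540/590 nm, Rose Bengal sodium as reference fluorophore.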

A short description of experiment [9]: qHTS assay to test for compound auto fluorescence at 460 nm (blue) in HEK293 cells (AID 720678). The essentials:
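HEK293 cells (2,000/well, medium with 10% dialyzed FBS) attached 4-5 hr, then exposed to compound overnight at 37C, 5% CO2. Blue fluorescence read at 405/460 nm, with triamterene as reference fluorophore.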

The nature of experiment [10]: qHTS assay for small molecule agonists of the p53 signaling pathway (AID 651631; calls by dose curve; also: nearly all actives have a fitted effect of over 15% in size; also: potency is read from the fitted curve at half-maximal effect). The essentials:
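Fluorescence intensity from cleaved LiveBLAzer B/G substrate (2 h, room temperature) served as the signal. Beforehand, HCT-116 reporter cells bearing p53 response elements were treated 16 h at 37 °C with DMSO-dissolved compounds.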

SMILES strings stand for the structures. Values joined by “and” are separate entries in the source; they are usually repeats but may differ in a detail not shown here. Equal entries are not always repeated. Records with an inconclusive call do not appear. Some structures have more than one record in an assay (separate samples or runs), and their calls can disagree. Active and inactive are the calls of the source. Unless noted, calls follow the shape of the dose curve; as a rule, active = well fitted curve in the direction sought with a large enough effect in the repeat runs; inconclusive = weak or mixed curves; inactive = no such curve, though single readings can be large; an effect the other way counts as inactive or inconclusive.

As to `CCC(C)(Oc1ccc(C2(c3ccc(OC(C)(CC)C(=O)O)cc3)CCCCC2)cc1)C(=O)O` (centres undefined), the Potency entry in [1], in experiment [2], in experiment [3], in experiment [4], in experiment [5] and in experiment [7] was “inactive” each time. The outcome in experiment [6] and in [8] was inactive.

On to `CCCCCCC(O)CCCCCCCCCCC(=O)O` (centres undefined), for which the Potency entry in [1], in [2], in experiment [3], in [7] and in experiment [9] was “inactive” each time. In addition, the Potency entry in experiment [5] was “inactive and 54.5 µM (active)”. Moreover, the molecule was classed as inactive in [6] and in experiment [8].

On to `CN(C)c1ccc2nc3ccc(=[N+](C)C)cc-3sc2c1`, for which the Potency result in experiment [1], in experiment [7] and in experiment [9] was “inactive” each time. The Potency in experiment [2] is 3.35 µM (active); in [3], 11.9 µM (active) and 2.94 µM (active) and 48.6 µM (active); in [4] it was 10.6 µM (active) and 23.4 µM (active) and 61.1 µM (active); in experiment [5] it was 2.37 µM (active) and 830 nM (active) and 1.37 µM (active). Further, the call in experiment [6] and in [8] was inactive.

As to `c1ccc2cc3c(ccc4ccccc43)cc2c1`, in experiment [1], the Potency is 68.8 µM (active). Moreover, the Potency result in [2], in experiment [3], in experiment [7] and in experiment [9] was “inactive” throughout. Besides, the outcome in experiment [6] and in experiment [8] was inactive.

Regarding `O=C(OCc1ccccc1)c1ccc(O)cc1`, the Potency entry in [10], in experiment [2], in experiment [3], in [7] and in [9] was “inactive” in each case. Moreover, in [5], the Potency is 13.3 µM (active) and 15.4 µM (active). The molecule was called inactive in [6] and in experiment [8].

`O=Nc1ccc(Nc2ccccc2)cc1`: the Potency in [10] was 27.4 µM (active); in experiment [3] it was 48.8 µM (active); in experiment [5] it was 21.8 µM (active). Further, the outcome in experiment [6] and in experiment [8] was inactive. Besides, the Potency entry in [7] and in experiment [9] was “inactive” throughout.

As to `COc1ccc(Cc2cnc(N)nc2N)cc1OC`, the Potency entry in experiment [1], in experiment [2], in experiment [3], in experiment [4], in [5] and in experiment [7] was “inactive” throughout. Further, the Potency result in [9] is “inactive”. Besides, the call in experiment [6] and in experiment [8] was inactive.

As for `C1COC(NC(C2CC2)C2CC2)=N1`, the Potency entry in experiment [1], in [2], in [3], in experiment [4], in experiment [5] and in [7] was “inactive” in each case. The Potency entry in [9] was “inactive”. Moreover, the outcome in experiment [6] and in [8] was inactive.

`CCc1cc(C(C)(C)C)c(O)c(C(C)(C)C)c1`: the Potency result in experiment [1], in experiment [7] and in experiment [9] was “inactive” each time. Besides, the Potency was 15.5 µM (active) and inactive in experiment [2]; 15.5 µM (active) and 30.6 µM (active) in [5]. Further, the outcome in [6] and in [8] was inactive.

For `O=C(O)c1cccc(C(=O)O)c1`, the Potency entry in experiment [2], in experiment [4], in experiment [5], in experiment [7] and in experiment [9] was “inactive” in each case. Besides, the outcome in experiment [6] and in experiment [8] was inactive.

As for `BrC1CCC(Br)C(Br)CCC(Br)C(Br)CCC1Br` (centres undefined), the Potency result in experiment [1], in experiment [3], in experiment [4], in experiment [7] and in [9] was “inactive” throughout. Besides, the Potency in [5] was 3.84 µM (active) and 9.19 µM (active). In addition, the molecule was called inactive in experiment [6] and in experiment [8].

Consider `Cc1ccc(S(=O)(=O)Oc2ccc(N=Nc3ccc(-c4ccc(N=Nc5c(O)ccc6cc(S(=O)(=O)O)cc(S(=O)(=O)O)c56)c(C)c4)cc3C)cc2)cc1`, for which the Potency entry in experiment [2], in [7] and in [9] was “inactive” in each case. Moreover, the Potency in experiment [3] is 54.7 µM (active) and 20 µM (active). Besides, the molecule was called inactive in [6] and in experiment [8].

As for `c1ccc2c(c1)CCCC2C1=NCCN1` (centres undefined), the Potency result in experiment [1], in [3], in experiment [4] and in experiment [7] was “inactive” in each case. The molecule was called inactive in experiment [6] and in experiment [8].

In the case of `CC(C)(C)c1cc(C(C)(C)C)c(O)c(C(C)(C)C)c1`, the Potency entry in experiment [1], in experiment [3], in experiment [4] and in experiment [7] was “inactive” throughout. The Potency in [5] is 17.2 µM (active) and 27.3 µM (active). Further, the outcome in experiment [6] and in experiment [8] was inactive.

As for `COc1ccc(CCN2CCC(Nc3nc4ccccc4n3Cc3ccc(F)cc3)CC2)cc1`, the Potency in experiment [2] is 26.6 µM (active) and 11.1 µM (active); in experiment [3] it was 26.6 µM (active) and 44.2 µM (active); in experiment [4], 49.6 µM (active). For the same molecule, the outcome in [6] and in experiment [8] was inactive. Moreover, the Potency result in experiment [7] and in experiment [9] was “inactive” each time.

Regarding `c1ccc2c(c1)-c1cccc3c1c-2cc1ccccc13`, the Potency entry in [1], in [3] and in experiment [7] was “inactive” throughout. In addition, the Potency in experiment [4] was 17.2 µM (active); in [5], 13.4 µM (active) and 13.7 µM (active). For the same molecule, the result in experiment [6] and in experiment [8] was inactive.

As for `O=C1Nc2ccccc2C1(c1ccc(O)cc1)c1ccc(O)cc1`, the Potency entry in experiment [1], in [3], in experiment [7] and in [9] was “inactive” throughout. In addition, the Potency in experiment [5] was 13.7 µM (active). Besides, the result in experiment [6] and in experiment [8] was inactive.

With `Cc1ccc(-c2cc(C(F)(F)F)nn2-c2ccc(S(N)(=O)=O)cc2)cc1`, the Potency result in experiment [1], in [7] and in experiment [9] was “inactive” each time. In addition, the Potency in experiment [2] was 54.3 µM (active); in [5] it was 11.9 µM (active) and 7.66 µM (active) and 21.7 µM (active). For the same molecule, the molecule was classed as inactive in experiment [6] and in [8].
